This is part of a sample that, as a whole, favours compounds with a hit. Of some 83,000 tested, about 20% had one in any assay.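 Growth was measured after 48 h exposure to one concentration of compound in 96-well plates. Values under 10 count as active.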 The source made the active and inactive calls.
Key:
Assay in all cases: NCI-60 one-dose screen, 48 h (100 = growth as untreated, 0 = no growth, -100 = all killed)
Settings in all cases: 10 µM unless noted
[1] = system: NCI-H23 lung
[2] = system: NCI-H226 lung
[3] = system: NCI-H322M lung
[4] = system: HOP-62 NSCLC
[5] = system: NCI-H460 lung
[6] = system: HOP-92 NSCLC
[7] = system: NCI-H522 lung
[8] = system: 786-0 renal
[9] = system: COLO 205 colon
[10] = system: DU-145 prostate
[11] = system: K-562 leukemia
[12] = system: MALME-3M melanoma
[13] = system: MDA-MB-231 breast
[14] = system: RXF 393 renal
[15] = system: SF-268 CNS
[16] = system: SF-295 CNS
[17] = system: SF-539 CNS
[18] = system: UACC-257 melanoma
[19] = system: M14 melanoma
[20] = system: A549/ATCC NSCLC

Measured: growth

O=C1NC(=C(Cl)Cl)/C(=N/S(=O)(=O)N2CCC(C3(C(F)(F)F)N=N3)CC2)N1
inactive: [1] 45.3% | [2] 106% | [3] 95.8% | [4] 104% | [5] 100% | [6] 87% | [8] 103% | [9] 26% | [10] 102% | [12] 100% | [13] 71.2% | [14] 79.5% | [15] 86% | [16] 101% | [17] 98.2% | [18] 97.2% | [19] 98.9%
active: [7] -58% | [11] 8.72%

N/C(=N\C(N)=N\c1nc2ccccc2s1)c1ccncc1
inactive: [1] 77.7% | [2] 76.1% | [3] 96% | [4] 60.7% | [5] 94% | [6] 65.2% | [8] 73.9% | [9] 64.3% | [10] 91.1% | [11] 13.1% | [12] 81.5% | [13] 55.7% | [14] 65.7% | [16] 74.1% | [17] 68.2% | [18] 95.3% | [19] 49.5%
active: [7] 2.64% | [15] 7.14%

O=C([O][Sn]([O]C(=O)c1ccccn1)([c]1ccccc1)[c]1ccccc1)c1ccccn1
active: [7] -68.7%
inactive: [1] 55.2% | [2] 65.5% | [3] 123% | [4] 98.9% | [5] 107% | [6] 74.5% | [8] 96.2% | [9] 77.4% | [10] 92.3% | [11] 24% | [12] 86.4% | [13] 87.4% | [14] 41.7% | [15] 83.5% | [16] 127% | [17] 97.4% | [18] 73.9% | [19] 85.8%

O=C1NN(C(=O)c2ccc(Cl)cc2)C(c2ccccc2)=N/C1=C\c1cn(-c2ccccc2)nc1-c1ccccc1
inactive: [1] 89.6% | [2] 106% | [3] 94.7% | [4] 90.3% | [5] 99.5% | [6] 94.6% | [7] 85% | [8] 90.7% | [9] 109% | [10] 103% | [11] 99.2% | [12] 77.7% | [13] 92% | [14] 89.9% | [15] 94.8% | [16] 73.8% | [17] 94.1% | [18] 92.8% | [19] 83.4%

COc1cc2c(c(OC)c1OC)-c1ccc(N)c(=O)cc1[C@@H](NC(C)=O)CC2
active: [1] 4.57% | [5] -2.43% | [7] -34.2% | [9] -71.8% | [10] -28.8% | [13] -9.55% | [14] -5.16% | [17] -14% | [19] -21.8%
inactive: [2] 40.1% | [3] 27.4% | [4] 46.1% | [6] 31% | [8] 19.7% | [11] 17.3% | [12] 58.4% | [15] 17.9% | [16] 17.7% | [18] 61.2%

CC(C)C(C(=O)NCCN1CCOCC1)N1C(=O)/C(=C/c2ccc(Br)cc2)SC1=S (configuration not stated)
inactive: [1] 98.4% | [2] 107% | [3] 100% | [4] 104% | [5] 101% | [6] 104% | [7] 95.9% | [20] 102% | [9] 111% | [10] 108% | [11] 96% | [12] 106% | [13] 108% | [14] 125% | [15] 94.2% | [16] 102% | [17] 98.6% | [18] 106% | [19] 90.7%

COc1ccc(S(=O)(=O)NCCCNc2nccc(-c3c(-c4cccc([N+](=O)[O-])c4)nc4sccn34)n2)cc1
inactive: [1] 47.3% | [2] 34.8% | [3] 67.6% | [4] 61% | [5] 44.4% | [6] 82.1% | [7] 32.4% | [8] 66.6% | [9] 36.4% | [10] 51.6% | [11] 28.7% | [12] 58% | [13] 59.5% | [14] 67.1% | [15] 49% | [16] 43.7% | [17] 75.6% | [18] 53% | [19] 41.6%

Cc1ccc(S(=O)(=O)Nc2c(Br)cc(Br)cc2C(N)=O)cc1
inactive: [1] 96% | [2] 102% | [3] 88.4% | [4] 109% | [5] 105% | [6] 94.4% | [7] 115% | [8] 101% | [9] 103% | [10] 113% | [11] 119% | [12] 87.4% | [13] 103% | [14] 93.1% | [15] 109% | [16] 97.3% | [17] 101% | [18] 107% | [19] 94.5%

NC(=O)CCCN1C/C(=C\c2ccccc2)C(=O)c2ccccc21
inactive: [1] 95.6% | [2] 86.4% | [3] 88.2% | [4] 88.8% | [5] 111% | [6] 84.4% | [7] 80.4% | [8] 96.6% | [9] 105% | [10] 102% | [11] 97.1% | [12] 105% | [13] 100% | [14] 81.9% | [15] 90.2% | [16] 94.3% | [17] 105% | [18] 87.5% | [19] 103%

CCCCCCCCC(C)OC(=O)c1nn(C(C)=O)c2ccccc12 (configuration not stated)
inactive: [1] 89.3% | [2] 105% | [3] 102% | [4] 97.7% | [5] 110% | [6] 98.7% | [7] 90.1% | [8] 97.3% | [9] 111% | [10] 110% | [11] 106% | [12] 106% | [13] 99.7% | [14] 105% | [15] 102% | [16] 91.5% | [17] 98.7% | [18] 99.7% | [19] 101%

CCO/C=N/C1=C(C#N)C(c2ccc(Cl)cc2)c2c(c3ccc(C)cc3[nH]c2=O)O1 (configuration not stated)
inactive: [1] 85.4% | [2] 78.9% | [3] 88% | [4] 70.7% | [5] 95% | [6] 50.7% | [7] 74.2% | [20] 90.2% | [9] 96.1% | [10] 103% | [11] 88.1% | [12] 81.8% | [13] 59.6% | [14] 73.9% | [15] 90.7% | [16] 89.6% | [17] 75.9% | [18] 97.2% | [19] 87.1%

O=c1[nH]c2ccc(Br)cc2c2c1C(c1ccc(Cl)cc1)c1c(ncn3nc(-c4ccco4)nc13)O2 (configuration not stated)
inactive: [1] 76.1% | [2] 65.5% | [3] 75.3% | [4] 50% | [5] 85.1% | [6] 37.7% | [7] 69.4% | [20] 74.8% | [9] 91% | [10] 90% | [11] 80% | [12] 77.5% | [13] 48.6% | [14] 59.1% | [15] 74.3% | [16] 87.9% | [17] 65.5% | [18] 98.3% | [19] 74.9%

N=C(N)c1ccc(-c2ccc(-c3ccc(-c4cccs4)s3)s2)cc1
inactive: [1] 98.8% | [2] 93.4% | [3] 43% | [4] 93.8% | [5] 21.7% | [6] 54.6% | [7] 100% | [8] 89.9% | [9] 102% | [10] 90.4% | [11] 58% | [12] 85% | [13] 81.1% | [14] 80.7% | [15] 93.5% | [16] 101% | [17] 88.5% | [18] 99.3% | [19] 100%

COc1ccc2c(c1)OC1=C(C(=O)OC1)C2c1cc(OC)c2c(c1)OCO2 (configuration not stated)
active: [5] 4.22% | [7] 4.87% | [9] -38.1% | [10] -17.9% | [11] 7.46% | [13] 9.12% | [16] 9.01% | [17] 1.82% | [19] 7.05%
inactive: [1] 46.2% | [2] 21.3% | [3] 49% | [4] 29.6% | [6] 55% | [8] 20.5% | [12] 51.2% | [14] 16.5% | [15] 19.7% | [18] 67.8%

CCCCOc1ccc(/C=C2/SC(N3CCCC3)=NC2=O)cc1
inactive: [1] 98.8% | [2] 85.5% | [3] 98.8% | [4] 99.3% | [5] 99% | [6] 86.8% | [7] 82.4% | [9] 104% | [10] 80.9% | [11] 82% | [12] 97.9% | [13] 95.6% | [14] 90.9% | [15] 98.7% | [16] 93.8% | [17] 87.9% | [18] 102% | [19] 95.4%

Cc1ccc(CSC(=N)N)cc1C
inactive: [1] 108% | [2] 104% | [3] 111% | [4] 110% | [5] 109% | [6] 67.4% | [20] 103% | [8] 103% | [9] 107% | [10] 108% | [12] 111% | [13] 99.2% | [14] 103% | [15] 104% | [16] 111% | [17] 114% | [18] 119% | [19] 105%

— PubChem BioAssay (NCI)
